Shown are actives, neighbours in structure and some others; about 17% of the full set was active somewhere.
DT40 TDP1 no CPT = qHTS for Inhibitors of human tyrosyl-DNA phosphodiesterase 1 (TDP1): qHTS in cells in absence of CPT | DT40 Tdp1-/- hTDP1 cells, no CPT, ATP luminescence, 48 h | Potency, µM (top dose mostly 46.2 µM), for the others: at the top dose activity change, negative = growth inhibition, usual class: inhibitors | 420,000 compounds, 15% hits; note: % is set by controls: 0 for no effect and ±100 for the full control effect; nearly all actives have a fitted effect of over 55% in size
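DT40 Tdp1-/-;hTDP1 cells, no CPT (DMSO vehicle only), 400 cells/well; compounds pin-transferred; ≥48 hr, 37 °C; CellTiter-Glo 30 min RT dark, luminescence read.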
TGFb inhibitor = inhibitors of TGF-b signaling. HepG2 CAGA-GFP TGF-b/SMAD3 reporter, GFP fluorescence, 18 h; TGF-beta stimulated, 500 pg/mL final. AID 588855. 410,000 compounds, 1.2% hits. Potency, µM (series often up to 46.1 µM), for the others: top-dose activity, negative = inhibition, actives largely listed as inhibitors; note: % is set by controls: 0 for no effect and ±100 for the full control effect; nearly all actives have a fitted effect of over 65% in size
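TGF-beta reporter screen: HEPG2 CAGA-GFP, 1% FBS, 500 pg/mL TGF-beta final, 18 h; per-cell GFP summed per well; curves fitted and categorized by class.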
HepG2 tox = kills HepG2 cells in TGF-b inhibitor counter-screen | HepG2 CAGA-GFP viability, ATP luminescence, 18 h | Potency, µM (doses to about 46.1 µM), inactives show at the highest dose activity change, negative = cytotoxicity, hits mostly cytotoxic | 410,000 compounds, 0.76% hits | AID 588856
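HepG2 CAGA-GFP cells (1000/well, DMEM with 1% FBS) received compound, then TGF-beta at 500 pg/mL final, and were incubated 18 hours at 37 degrees C. Viability was read by CellTiter-Glo luminescence. Media-only wells were set as complete cell-killing and DMSO as no toxicity.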
HT1080NT lethal = kills 2HG-producing HT-1080-NT fibrosarcoma cells; HT-1080-NT fibrosarcoma viability, CellTiter-Glo ATP luminescence, 48 h; 360,000 compounds, 1.6% hits; Potency, µM (doses to about 46.1 µM), for inactives: at the top dose activity, negative = less viability, most hits filed as cytotoxic; AID 686970;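 note: NT is the 2HG producing partner of a matched IDH1 knockdown line; 0% = DMSO-treated cells and -100% = media-only wells without cells; nearly all actives have a fitted effect of over 55% in size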
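Luminescent CellTiter-Glo readout after 48 hours of compound exposure at 37 degrees C defined viability of HT-1080-NT cells. Activity was normalized to DMSO wells and cell-free media wells; concentration-response curves were fitted and assigned curve classes.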
DT40 TDP1 CPT = DT40-hTDP1 cell growth loss with CPT; Potency, µM (doses to about 46.2 µM), inactives show at the top dose activity change, negative = growth inhibition, most hits filed as inhibitors; 420,000 compounds, 12% hits; chicken DT40 Tdp1-/-;hTDP1 cells + 20 nM CPT, ATP luminescence, 48 h; note: % is set by controls: 0 for no effect and ±100 for the full control effect; nearly all actives have a fitted effect of over 55% in size
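Cell growth measured by CellTiter-Glo luminescence after a minimum 48 h, 37 C compound exposure with 20 nM CPT in Tdp1-knockout DT40 cells stably expressing hTDP1, seeded 400/well; qHTS titration format.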
HT1080 IDH1KD tx = toxicity to HT-1080 IDH1 knockdown cells (counter line); HT-1080 IDH1 knockdown viability, ATP luminescence, 48 h; Potency, µM (titrated, usually from 46.1 µM), without a hit: at the top dose activity, negative = toxicity, most hits filed as cytotoxic; 360,000 compounds, 2% hits;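 note: 0% = DMSO wells and -100% = cell-free medium wells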
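Luminescent ATP read-out (CellTiter-Glo, 10 min at room temperature) after 48 h compound exposure at 37 °C gave viability of IDH1-knockdown HT-1080 cells. Activity was normalised to DMSO and cell-free wells, then fitted as concentration-response curves.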
* marks the source's active call; other numbers are inactive results; ? = inconclusive; . = no result shown. Calls come from the whole dose curve; as a rule, active = well fitted curve in the direction sought with a large enough effect; inconclusive = small, poorly fitted or top-dose-only effect, or another doubt; inactive = no such curve, though single readings can be large; an effect the other way counts as inactive or inconclusive. Potency is the fitted concentration of half-maximal effect.

SMILES | DT40 TDP1 no CPT | TGFb inhibitor | HepG2 tox | HT1080NT lethal | DT40 TDP1 CPT | HT1080 IDH1KD tx
CCOc1ccc(-n2nc3ccc(NC(=O)c4ccc(C)cc4C)cc3n2)cc1 | ? | 8% | -61% | . | ? | .
c1csc(-c2csc3ncnc(NCCCN4CCOCC4)c23)c1 | 13µM* | -4% | 5% | ? | 16µM* | ?
O=C(NCc1ccccc1)C(c1ccncc1)n1c(=O)c(-c2ccccc2)nc2ccccc21 (centres undefined) | ? | . | . | -3% | -21% | -12%
COc1ccc(-c2cn[nH]c2-c2ccc(OCc3ccc(F)cc3)cc2O)cc1OC | 23µM* | 14µM* | -30% | -28% | 21µM* | 18µM*
Cc1ccsc1C(=O)C1CCCN(Cc2cn(C)nc2-c2ccccc2)C1 (centres undefined) | ? | -9% | -14% | -3% | ? | -1%
C#CCn1c(=NC(=O)c2ccco2)sc2cccc(Cl)c21 | -18% | -10% | 12% | 8% | -7% | -8%
CCOc1ccc(OCCn2c(=S)[nH]c3ccccc32)cc1 | -26% | -7% | -10% | 3% | -7% | -4%
Cc1nc2c(OCc3ccc(C(F)(F)F)cc3)cccn2c1N(C)Cc1cccs1 | ? | ? | -101% | ? | ? | 26µM*
O=C(Cn1cnc2scc(-c3ccc(F)cc3)c2c1=O)NCC(c1ccco1)N1CCCC1 (centres undefined) | -26% | -3% | -16% | 1% | -14% | -2%
COc1ccc(OCCCCn2c(C3CC(=O)N(c4cccc(Cl)c4)C3)nc3ccccc32)cc1 (centres undefined) | 5.8µM* | ? | -10% | . | 8.2µM* | .
O=C(OCc1c(-c2ccccc2)ncc2ccccc12)c1ccccc1C(F)(F)F | ? | ? | -38% | ? | 1µM* | ?
COc1ccc(-c2ccc(-c3nc4ccc(C)cn4c3NC3CCCCC3)cc2OC)cc1 | 13µM* | ? | -20% | ? | 10µM* | ?
COc1ccc(OCC(=O)OCc2cc(=O)n3nc(C4CCCCC4)sc3n2)cc1 | 4% | 0% | 1% | . | 2% | .
COc1cccc(/C=N/NC(=O)C(C)Cn2cnc3ccccc32)c1 (centres undefined) | ? | ? | -15% | 0% | -18% | -4%
CCOC(=O)c1cccc(NC(=O)/C=C/c2ccc([N+](=O)[O-])cc2)c1 | 8.2µM* | ? | 11% | -12% | 15µM* | -17%
CC(C)(C)NNC(=S)Nc1cccc(F)c1 | 15µM* | ? | -56% | 2.9µM* | ? | 5.8µM*
C[C@@H]1CN([C@@H](C)CO)C(=O)CCCn2nncc2CO[C@H]1CN(C)Cc1ccc(Cl)c(Cl)c1 | -17% | 6% | 1% | 11% | -1% | 7%
COc1cccc(C(=O)Nc2cc(C(=O)NCc3ccc(C)cc3)ccc2N2CCC3(CC2)CC(c2cccc(Br)c2)=NO3)c1 | -9% | -1% | -4% | 0% | -12% | 0%
COc1ccc(Oc2ncc3nc(-c4ccc(OC)cc4)c(=O)n(C4CC4)c3n2)cc1 | -1% | . | . | . | 7% | .
COc1cc(C(=O)Oc2cccc(/C=N/NC(=O)c3cc(C)[nH]n3)c2)cc(OC)c1OC | 21µM* | 11% | -2% | -14% | ? | -28%
COc1ccc2[nH]cc(CCNc3ncncc3-c3ccccc3OC)c2c1 | ? | . | . | . | -95% | .
COc1ccc(C(=O)Nc2ccc(C(=O)c3ccccc3)cc2)cc1 | -22% | ? | 2% | ? | -3% | ?
